This is an account of results in PubChem BioAssay AID1259343 (VanderVen Lab, College of Veterinary Medicine, Cornell …, 2017).

Hit rate of the full screen: of about 6,200 compounds, about 2,900 (47%) were called active. Cut-off read from the data, not from the text of the source: active = inhibition above about 50%; inactive = the rest. The set was probably picked from earlier hits. The list shows a part of the results.

The term inhibition denotes the drop in the measured response relative to a control, in per cent.

This test is described as follows: Mycobacterium tuberculosis growth inhibition, primary screen (AID 1259343). As to conditions: inhibition: at 10 µM, active compounds read high; outcome: 10 uM.
For `COc1cccc(-c2ccccc2NC(=O)C2CCN(Cc3cnc(C)nc3)CC2)c1`, the inhibition was 33% (inactive).
In the case of `O=S(=O)(/C=C/c1ccccc1)NC1CCCCC1` it was 17% (inactive).
On to `S=C(NN=Cc1cccs1)NC1CCCCC1`, for which the inhibition is 87.5% (active).
In the case of `COc1ccc(C(=O)c2ccc(O)cc2)c(O)c1O` it was 55.4% (active); in that of `OCC1(Cc2ccccc2Cl)CCN(CC#Cc2ccccc2)CC1`, 83.9% (active); in that of `Cn1cccc1C(=O)OCc1nc2scc(-c3ccccc3)c2c(=O)[nH]1`, 37.5% (inactive).
For `CSCCC(=O)N1CCC(C(=O)Nc2ccc(Oc3ccccc3F)cc2)CC1`, the inhibition was 76.3% (active).
Turning to `CCc1c(C)nc(-c2ccc(OC)cc2)nc1N1CCNCC1`, the inhibition was 42.7% (inactive).
In the case of `O=C(O)Cc1ccc(NC(=O)c2cccc(Br)c2)cc1`, the inhibition is 89.2% (active).
On to `NC(=S)N=C1CCN(c2ccccc2)N1`, for which the inhibition is 93.8% (active).
Regarding `Cc1cc(C(=O)Nc2ccc3c(c2)OC2(CCCC2)O3)c(C)o1`, the inhibition is 56% (active).
On to `O=c1c2ccccc2nnn1Cc1ccc(Cl)cc1`, for which the inhibition is 103% (active).
With `Cc1c[nH]c(=O)n1-c1ccc(C(=O)N2CCCC2c2ccccc2)cc1` (stereo unspecified), the inhibition was -8.28% (inactive).
In the case of `O=S(=O)(Nc1ccc(Br)cc1)c1ccc(F)cc1`, the inhibition is 36.6% (inactive).
As to `CCN=c1scc(-c2ccc(Br)s2)n1N=CC1CCCCC1`, the inhibition was 36% (inactive).
`Fc1ccc(CNc2ncnc3c2cnn3-c2ccc(F)cc2)cc1`: the inhibition was -7.37% (inactive).
In the case of `CCOc1cc(C=NNc2nc(C)cs2)ccc1OC`, the inhibition was 72% (active).
`CCOc1coc(C(=O)NCCc2ccc(Cl)cc2)cc1=O`: the inhibition was 49.6% (inactive).
In the case of `Cc1ccn2c(=O)nc(SCc3cccc(C(F)(F)F)c3)nc2c1`, the inhibition was 2.92% (inactive).
With `Cc1cccc(C2CC(C(=O)N(C)Cc3ccco3)CN(Cc3cccc(F)c3)C2)c1` (stereo unspecified), the inhibition is 54.6% (active).
Then `O=C(NCC(c1ccco1)N1CCc2ccccc21)C(=O)Nc1ccccc1[N+](=O)[O-]` (stereo unspecified), with 5.43% (inactive).
Consider `CCCCCCn1c(N2CCN(c3ccccc3)CC2)nc2c1c(=O)n(C)c(=O)n2C`, for which the inhibition was 81.9% (active).
Consider `c1ccc2c(CCNc3ccc(Nc4ccncc4)cc3)c[nH]c2c1`, for which the inhibition was 72.8% (active).
As to `N#Cc1c(NC(=O)c2ccco2)sc2c1CCCCC2`, the inhibition is -3.03% (inactive).
`O=C(Nc1nnc(SCc2ccc(F)cc2)s1)c1ccccc1Br`: the inhibition is 27.4% (inactive).
Take `COc1ccc(C(=O)Nc2cc(C)nn2-c2nc(C)c(C)c(=O)[nH]2)c(OC)c1`: the inhibition is 26.6% (inactive).
As to `COC(=O)CCc1c(C)nc2c(c(-c3ccco3)nn2C2CCS(=O)(=O)C2)c1C` (stereo unspecified), the inhibition was 24.9% (inactive).
As for `C(=Nn1c(-c2cccs2)csc1=Nc1ccccc1)c1ccccn1`, the inhibition was -1.25% (inactive).
In the case of `COC(=O)c1cc2cc(Br)ccc2oc1=O` it was -45.4% (inactive); in that of `O=C(Nc1ccc(-n2cccc2)cc1)C1=COC2=NC(=O)N(Cc3ccccc3)CCN12`, 84.6% (active).
In the case of `Cc1[nH]n(-c2ccccc2)c(=O)c1N=Nc1c(C)n(C)n(-c2ccccc2)c1=O` it was 94.3% (active); in that of `Cc1csc(Sc2ccc(NC(=O)c3cnn(C)c3C)cc2)n1`, 16.3% (inactive).
With `S=c1nc[nH]c2c1nnn2Cc1ccc(Cl)cc1`, the inhibition was 78.3% (active).
Take `N#Cc1ccc(CNc2ccc(F)cc2Cl)cc1`: the inhibition is -56.2% (inactive).
In the case of `FC(F)(F)c1cc(-c2ccc(Cl)cc2)nc(-n2cccn2)n1` it was 61.6% (active); in that of `Clc1ccc(CNc2c3c(nc4nncn24)CCC3)cc1`, 54.3% (active).
For the compound `O=C(NCc1ccoc1)N1CCN(Cc2ccc(Cl)s2)CC1`, the inhibition was 2.21% (inactive).
Then `Nc1cc(F)c(N2CC3CCC2C3)cc1C(=O)O` (stereo unspecified), with 36.3% (inactive); and `O=P1(Nc2ccc(-c3ccccc3)cc2)C=C(c2ccccc2)OC(c2ccccc2)=C1`, with 98.4% (active); and `CN(Cc1nc(-c2ccccc2)no1)Cc1ccnc2ccccc12`, with -26.1% (inactive).
Then `O=C(Cc1cc(-c2cc3ccccc3o2)on1)NCc1ccncc1`, with 75.1% (active); and `COC(=O)c1cc(-c2ccc3c(c2)CC(C)O3)on1` (stereo unspecified), with 45.8% (inactive).
Consider `Cc1cc(=O)[nH]c(-n2nc(C)cc2NC(=O)c2ccc(C)c(C)c2)n1`, for which the inhibition was 100% (active).
In the case of `CC(=NNC(=O)c1ccoc1C)c1ccc2c(c1)Nc1ccccc1S2` it was 75.1% (active); in that of `Cc1cc(C)n(-c2nc3c(c(=O)n2CC(=O)NC2CCCC2)CCCC3)n1`, 88.4% (active).
For `Cc1cc(Oc2ccc3c(C4CC4)noc3n2)ccc1F`, the inhibition was 58.7% (active).
Take `O=C(CCc1nc2ccccc2s1)N1CCN(Cc2ccc(C(F)(F)F)cc2)CC1`: the inhibition is 88.1% (active).
Turning to `Cc1nc(-c2cc(Br)cs2)sc1C(=O)O`, the inhibition was 19.5% (inactive).
As for `O=c1ccc(-c2cccc(Br)c2)nn1Cc1ccccc1`, the inhibition was 22.6% (inactive).
Take `CN(c1cccc(O)c1)S(=O)(=O)c1ccc2c(c1)OCCCO2`: the inhibition is 52.4% (active).
Regarding `O=C1NC(=S)SC1=Cc1c(F)cccc1F`, the inhibition was 74.2% (active).
Regarding `COc1ccccc1NC(=S)N=C1CCN(c2ccccc2)N1`, the inhibition was 19.3% (inactive).
As to `Cc1ccc(S(=O)(=O)NCC(C)n2nc(C)cc2C)cc1` (stereo unspecified), the inhibition is 10.1% (inactive).
Turning to `CCc1cccc(NC(=O)Cn2nc3ccc(SC(C)C)nn3c2=O)c1`, the inhibition is 77.8% (active).
Take `NC(Cc1ccc(F)cc1)c1csc(Nc2cc(Oc3ccccc3)ncn2)n1` (stereo unspecified): the inhibition is 54.2% (active).
`C=CCN=c1scc(-c2ccc(OC(F)F)cc2)n1N=Cc1ccc2c(c1)OCO2`: the inhibition is -11.8% (inactive).
Turning to `CC(C)c1ccc(-c2csc3ncn(-n4cccc4)c(=O)c23)cc1`, the inhibition was 12.8% (inactive).
Regarding `CCCCc1ccc(N=Cc2nc(/C=C/c3cccc([N+](=O)[O-])c3)oc2O)cc1`, the inhibition was 84.9% (active).
On to `O=[N+]([O-])c1cnc2ccc3ccccc3c2c1`, for which the inhibition was 96.6% (active).
Consider `COc1coc(CN2CCCC(CCc3ccccc3C)C2)cc1=O` (stereo unspecified), for which the inhibition was 33.7% (inactive).
`O=C(CC1CCS(=O)(=O)C1)Nc1ccc(F)c(-n2cccc2)c1` (stereo unspecified): the inhibition was 58.4% (active).
Regarding `COc1ccc(O)c(C=Nn2c(C)csc2=NC(C)C)c1`, the inhibition is 34% (inactive).
Then `CCc1nc2c(OCCOc3ccc(F)cc3)cccn2c1N(C)C(=O)c1ccccc1F`, with 45.2% (inactive); and `Cc1n[nH]c(C)c1N=Nc1ccc(Br)cc1`, with 104% (active).
Take `CNc1nc(C)c(C(=O)c2ccc(C)cc2)s1`: the inhibition is 86.1% (active).
In the case of `Cc1nc([N+](=O)[O-])cn1CCC(=O)NOCc1ccccc1` it was -5.24% (inactive); in that of `Cn1c(Cc2ccccc2)nn(CN2CCC3(CC2)OCCO3)c1=S`, 8.21% (inactive).
Take `COc1ccc(NC(=O)c2csc(C)n2)cc1Cl`: the inhibition was -17.7% (inactive).
Regarding `CN(Cc1cccc(C#N)c1)C(=O)c1cc2c(s1)CCCCCC2`, the inhibition is 30.1% (inactive).
Regarding `Cc1ccccc1CN1CCN2C(C(=O)Nc3ccc(-n4cccc4)cc3)=COC2=NC1=O`, the inhibition is 88.2% (active).
`COC(=O)C(=O)N1CCC(c2nc(-c3ccc(Cl)cc3)no2)CC1`: the inhibition was 20.8% (inactive).
As for `CC(=O)c1cc(Cl)ccc1OCC(=O)Nc1ccc(C)cc1Br`, the inhibition is 29.6% (inactive).
As for `O=C(Cc1cccc(Cl)c1)N1CCOC(COCc2ccccc2F)C1` (stereo unspecified), the inhibition was 30.4% (inactive).
Then `O=C(CC1Cc2ccccc2C1)N1CCC2(CCc3ccccc32)C1` (stereo unspecified), with 31.8% (inactive); and `CN1CCN(Cn2nc(-c3ccc4c(c3)OCO4)oc2=S)CC1`, with 86.7% (active); and `COc1c(Br)cc(Cl)cc1NCc1c(C)noc1C`, with 14% (inactive).
Regarding `O=C(Nc1cccc(-c2ccc(F)cc2)c1)C1CCCN(C2CCSCC2)C1` (stereo unspecified), the inhibition is 86.7% (active).
Consider `Cc1ccc(C)c(-c2csc(NC(=O)c3cccs3)n2)c1`, for which the inhibition is 42.1% (inactive).
`C=CCc1cc([N+](=O)[O-])ccc1O`: the inhibition was 101% (active).
With `Cc1csc2nc(CNc3ccc(NC(=O)C4CC4)cc3C(F)(F)F)cc(=O)n12`, the inhibition is 10.5% (inactive).
In the case of `CCn1cc(CNC(=O)CCc2nnc(CCC3CCCCC3)o2)cn1` it was 76.4% (active); in that of `CCc1csc(NC(=O)C2=NOC(c3ccccc3)C2)n1` (stereo unspecified), 64% (active).
Regarding `CN(Cc1ccc2c(c1)OCO2)c1ccc(C(=O)NC2CC2)cn1`, the inhibition is 12.6% (inactive).
With `COC(=O)C1CCCc2c1ccn2CC=C(C)C` (stereo unspecified), the inhibition is 27.3% (inactive).
Consider `c1ccc(OCCSc2nnc3sc4ccccc4n23)cc1`, for which the inhibition is 40.3% (inactive).
Then `COc1ccc(/C=C/CN2CCCC(CO)(Cc3cccc(Cl)c3)C2)cc1` (stereo unspecified), with “inactive”; and `Cc1nc(C2(NC(=O)c3ccc4c(c3)OCCCO4)CCCCC2)no1`, with 5.32% (inactive); and `CCN1CCc2c(sc(NC(=O)c3cccs3)c2-c2nc3ccccc3s2)C1`, with 52% (active).
As to `CC(C)(C)c1nnc2sc(SCC(=O)NCC3CCCCC3)nn2c1=O`, the inhibition is 73.1% (active).
As for `O=C1CCCc2c1[nH]c1ccc(-c3ccccc3CO)cc21`, the inhibition is 90.3% (active).
In the case of `CC(C)c1cc(=O)[nH]c(-n2nc(-c3cccs3)cc2NC(=O)c2ccc(F)cc2F)n1`, the inhibition was 99.7% (active).
In the case of `Cc1[nH]n(-c2ccc(Cl)cc2)c(=O)c1C1=C(c2c[nH]c3ccccc23)C(=O)N(Cc2ccc(F)cc2)C1=O` it was 61.5% (active).
As for `CCCCn1c(O)c(C=Nc2ccc(CC)cc2)c(C)c(C#N)c1=O`, the inhibition is 24.8% (inactive).
For the compound `Cc1cccc(N2CCN(c3ccc4nnc(C5CC5)n4n3)CC2)c1C`, the inhibition is 85.7% (active).
In the case of `c1ccc(CCNc2nc(-c3ccco3)nc3ccccc23)cc1` it was 8.49% (inactive).
In the case of `CN(Cc1ccc(Br)cc1)CC(O)COc1cccc(Br)c1` (stereo unspecified) it was 46.8% (inactive).
In the case of `N#Cc1c(-c2ccc(Br)cc2)csc1N1CCCCC1` it was 38.9% (inactive); in that of `CC(C)c1ncc(CN2CCCC(CCc3cccc(C(F)(F)F)c3)C2)cn1` (stereo unspecified), 93.2% (active); in that of `Cc1cc(=O)[nH]c(-n2nc(C3CC3)cc2NC(=O)c2cccc3ccccc23)n1`, 99.8% (active).
As to `CCC1CCc2nc(NC(=O)Cc3c(C)noc3C)sc2C1` (stereo unspecified), the inhibition was 36.4% (inactive).
Consider `O=C(NC1CCc2ccccc21)c1ccc(-c2ccc3c(c2)OCCO3)s1` (stereo unspecified), for which the inhibition was 34.8% (inactive).
